Data from PubChem BioAssay (NCATS).
Records with an inconclusive call do not appear. Unless noted, the call rests on the fitted dose curve; in most records, active means well fitted curve in either direction with a large enough effect (not every such curve was filed as active); inconclusive means small, poorly fitted or top-dose-only effect, or another doubt; inactive means flat fitted curve, though single readings scatter.

What was measured:
[1] = AP1 Signaling Pathway (AID 357); conditions: ME-180 AP-1-bla reporter, EGF-induced, beta-lactamase ratio, 5 h; at 17.2 µM (top of the series) unless noted;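 further: ME-180 reporter cells stimulated with EGF at its EC50 level; on the % scale 0 is the no-effect control and ±100 the full control effect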
Method in brief: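 Beta-lactamase reporter under AP-1 response element, ME-180 background. Stimulus: EC50 EGF. Compound exposure 5 h, 37 °C. Detection: CCF4, 2.5 h RT, 460/530 nm. Values: AC50 from titration.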

[2] = NFAT Signaling Pathway (AID 444); conditions: Jurkat NFAT-bla M1, carbachol, beta-lactamase ratio, 5 h; at 17.2 µM (top of the series) unless noted;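 further: carbachol stimulus at about its EC50 of 1 µM final; on the % scale 0 is the no-effect control and ±100 the full control effect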
Method in brief: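 Jurkat cells with NFAT-driven β-lactamase reporter and co-expressed M1 receptor, stimulated with carbachol (final 1 uM, ~EC50), compound titration, 5 h at 37 °C. CCF4 loaded 1 h at RT; 460/530 nm ratio gave %activity and AC50.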

[3] = Stat Signaling Pathway (AID 446); conditions: ME-180 (cervical carcinoma) SIE beta-lactamase reporter, IL-6 stimulated, 5 h; at 17.2 µM (top of the series) unless noted;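 further: ME-180 cervical cancer cells given 40 pM IL-6 alongside compound; SIE-controlled beta-lactamase reporter measured as 460/530 nm FRET emission ratio; on the % scale 0 is the no-effect control and ±100 the full control effect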
Method in brief: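 Compound effects on IL-6-induced STAT reporter activity were measured in ME-180 cells. After overnight culture, cells were co-treated with 40 pM IL-6 for 5 hrs before beta-lactamase substrate loading at room temperature.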

[4] = molecular target: Glucocorticoid receptor (Homo sapiens) (UniProt P04150); assay: GR-GFP Redistribution (AID 450;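 active means compounds whose dose series gives a full or clear partial fitted curve of increased nuclear translocation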; further: potency means the concentration at half of the fitted maximal effect)
Glucocorticoid receptor (Homo sapiens), sequence (P04150 whole entry, looked up): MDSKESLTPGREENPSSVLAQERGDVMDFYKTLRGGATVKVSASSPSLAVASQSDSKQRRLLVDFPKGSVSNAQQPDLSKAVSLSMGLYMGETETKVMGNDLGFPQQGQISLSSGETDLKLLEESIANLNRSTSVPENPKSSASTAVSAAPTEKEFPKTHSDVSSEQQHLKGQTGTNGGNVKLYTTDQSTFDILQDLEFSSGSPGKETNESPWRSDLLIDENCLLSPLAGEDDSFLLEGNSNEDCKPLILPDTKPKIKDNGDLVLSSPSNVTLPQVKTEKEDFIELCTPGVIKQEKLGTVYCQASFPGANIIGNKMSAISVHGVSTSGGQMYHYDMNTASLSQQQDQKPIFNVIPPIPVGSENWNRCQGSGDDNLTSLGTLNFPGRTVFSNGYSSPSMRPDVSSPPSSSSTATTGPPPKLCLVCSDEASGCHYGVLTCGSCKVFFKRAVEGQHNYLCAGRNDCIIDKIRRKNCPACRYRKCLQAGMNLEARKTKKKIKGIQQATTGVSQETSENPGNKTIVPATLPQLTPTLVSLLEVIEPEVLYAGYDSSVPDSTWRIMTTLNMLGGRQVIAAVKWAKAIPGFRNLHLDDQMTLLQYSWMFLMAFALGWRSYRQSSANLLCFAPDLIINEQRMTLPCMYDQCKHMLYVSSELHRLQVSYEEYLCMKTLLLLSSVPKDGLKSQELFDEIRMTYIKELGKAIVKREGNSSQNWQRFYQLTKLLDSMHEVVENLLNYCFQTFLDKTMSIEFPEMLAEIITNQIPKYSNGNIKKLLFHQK

Cc1c(N2C(=O)SC(CC(=O)O)C2=O)c(=O)n(-c2ccccc2)n1C (centres undefined)
inactive: activity change, negative = inhibition [1] -20.4% | activity change, negative = inhibition [2] 10.6% | activity, negative = inhibition [3] 6.13% | Potency [4] > 20.6 µM

Cc1cc(SCCC(=O)O)nc2ccccc12
inactive: activity change, negative = inhibition [1] 0.423% | activity change, negative = inhibition [2] -5.26% | activity, negative = inhibition [3] 6.44% | Potency [4] > 20.6 µM

COc1ccc(CC(=O)OCN2C(=O)c3ccccc3C2=O)cc1
inactive: activity change, negative = inhibition [1] 11.9% | activity change, negative = inhibition [2] -7.12% | activity, negative = inhibition [3] -0.768% | Potency [4] > 20.6 µM

c1ccc(-n2ncc3c(NCC4CCCO4)ncnc32)cc1 (centres undefined)
inactive: activity change, negative = inhibition [1] -4.47% | activity change, negative = inhibition [2] -15.8% | activity, negative = inhibition [3] 2.07% | Potency [4] > 20.6 µM

Cc1ccc(S(=O)(=O)N(CC(O)CN(C)C)c2ccccc2)cc1 (centres undefined)
inactive: activity change, negative = inhibition [1] 6.2% | activity change, negative = inhibition [2] -0.131% | activity, negative = inhibition [3] 7.64% | Potency [4] > 20.6 µM

O=C(CN1C(=O)c2ccccc2C1=O)OCN1C(=O)c2ccccc2C1=O
inactive: activity change, negative = inhibition [1] 8.86% | activity change, negative = inhibition [2] -11.6% | activity, negative = inhibition [3] 6.85% | Potency [4] > 20.6 µM

COC(=O)c1[nH]c2cc(OC)ccc2c1NC(=O)CN1CCC(C(N)=O)CC1
inactive: activity change, negative = inhibition [1] -3.69% | activity change, negative = inhibition [2] -2.98% | activity, negative = inhibition [3] 0.718% | Potency [4] > 20.6 µM

CSc1nc2sc3c(c2c2nnnn12)CCC3
inactive: activity change, negative = inhibition [1] -5.46% | activity change, negative = inhibition [2] -14.8% | activity, negative = inhibition [3] 9.44% | Potency [4] > 20.6 µM

CCOc1ccc(S(=O)(=O)N(C)C)cc1-c1nc2c(C(C)(C)C)nn(C)c2c(=O)[nH]1
inactive: activity change, negative = inhibition [1] 5.08% | activity change, negative = inhibition [2] 8.6% | activity, negative = inhibition [3] -17.2% | Potency [4] > 20.6 µM

COC(=O)c1sccc1NC(=O)c1c(C)cc(=O)oc1C
inactive: activity change, negative = inhibition [1] 9.11% | activity change, negative = inhibition [2] 8.6% | activity, negative = inhibition [3] -6.64% | Potency [4] > 20.6 µM

O=C(c1ccco1)N1CCN(CCOCCOc2cccc3ccccc23)CC1
inactive: activity change, negative = inhibition [1] 1.08% | activity change, negative = inhibition [2] -2.55% | activity, negative = inhibition [3] -10% | Potency [4] > 20.6 µM

COc1ccc(C(=O)N2CCCC(c3ccccc3)C2)cc1 (centres undefined)
inactive: activity change, negative = inhibition [1] -9.81% | activity change, negative = inhibition [2] 18.5% | activity, negative = inhibition [3] 2.57% | Potency [4] > 20.6 µM

C=CCNc1nc(NCc2ccccc2)c(C#N)c2c1CN(C)CC2
inactive: activity change, negative = inhibition [1] 23.1% | activity change, negative = inhibition [2] 5.41% | activity, negative = inhibition [3] 25.2% | Potency [4] > 20.6 µM

CC1(C)CN(O)CCN1O
inactive: activity change, negative = inhibition [1] 29.1% | activity change, negative = inhibition [2] 0.875% | activity, negative = inhibition [3] 7.69% | Potency [4] > 20.6 µM

c1ccc(-c2nnc(OCCN3CCOCC3)c3ccccc23)cc1
inactive: activity change, negative = inhibition [1] -8.82% | activity change, negative = inhibition [2] 5.5% | activity, negative = inhibition [3] 5.26% | Potency [4] > 20.6 µM

O=C(Nc1nc(=O)c2ccccc2s1)c1ccccc1
inactive: activity change, negative = inhibition [1] -10.8% | activity change, negative = inhibition [2] -15.9% | activity, negative = inhibition [3] -3.03% | Potency [4] > 20.6 µM

COCCNc1nc2c(c(=O)n(C)c(=O)n2C)n1Cc1cccc(C(F)(F)F)c1
inactive: activity change, negative = inhibition [1] 13.5% | activity change, negative = inhibition [2] 5.18% | activity, negative = inhibition [3] 226% | Potency [4] > 20.6 µM

O=c1[nH]nc2n1CCCCC2
inactive: activity change, negative = inhibition [1] 13.2% | activity change, negative = inhibition [2] 9.36% | activity, negative = inhibition [3] 7.42% | Potency [4] > 20.6 µM

N#Cc1c(N)sc(=S)c2c1CCCCC2
inactive: activity change, negative = inhibition [1] 10.8% | activity change, negative = inhibition [2] -12.9% | activity, negative = inhibition [3] -20.4% | Potency [4] > 20.6 µM

CC1(C)Cc2[nH]c(=O)c(C#N)cc2CS1
inactive: activity change, negative = inhibition [1] 19.5% | activity change, negative = inhibition [2] -1.45% | activity, negative = inhibition [3] 10.8% | Potency [4] > 20.6 µM

CCn1nc(NC(=O)c2ccco2)c2cc3ccccc3nc21
inactive: activity change, negative = inhibition [1] -5.14% | activity change, negative = inhibition [2] 5.58% | activity, negative = inhibition [3] -7.47% | Potency [4] > 20.6 µM

Nc1nc(NC(=O)c2cccs2)nn1-c1ccccc1
inactive: activity change, negative = inhibition [1] 4.21% | activity change, negative = inhibition [2] 7.64% | activity, negative = inhibition [3] -0.835% | Potency [4] > 20.6 µM

c1ccc(Cc2nnc3n2CCCCC3)cc1
inactive: activity change, negative = inhibition [1] -5.05% | activity change, negative = inhibition [2] -13.9% | activity, negative = inhibition [3] 5.83% | Potency [4] > 20.6 µM

CCOc1ccc(-n2c3nc4ccccc4nc3c3c(=O)n(Cc4ccco4)cnc32)cc1
inactive: activity change, negative = inhibition [1] -1.51% | activity change, negative = inhibition [2] -9.2% | activity, negative = inhibition [3] -2.34% | Potency [4] > 20.6 µM

CCCCSc1nc(O)c(C2OC(=O)c3c2ccc(OC)c3OC)c(=O)n1C (centres undefined)
inactive: activity change, negative = inhibition [1] -4.1% | activity change, negative = inhibition [2] 1.82% | activity, negative = inhibition [3] -7.44% | Potency [4] > 20.6 µM

Cc1c(C)[n+](=O)c2c(n1[O-])CCC2
inactive: activity change, negative = inhibition [1] 0.615% | activity change, negative = inhibition [2] -5.07% | activity, negative = inhibition [3] -0.102% | Potency [4] > 20.6 µM
